# Reference: PubChem BioAssay
# Active and inactive are the calls of the source.
# Legend:
# [1] = small molecules captured by biotinylated probe aFSTL3 – biochemical, small-molecule microarray, fluorescence 635/667, stem cell growth factor project, primary screen (AID 1064); settings: higher = more signal;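 also: measures binding of the biotinylated anti-FSTL3 antibody to printed compounds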
# [2] = binders from COS7 lysate, DM2A8 probe, primary screen, torsin A project, cell lysate, small-molecule microarray, fluorescence 635/667 (AID 1065); settings: higher = more signal, COS7 lysate expressing mutant human TOR1A
# [3] = small molecules captured by biotinylated probe aFGF2 – biochemical, small-molecule microarray, fluorescence 635/667, stem cell growth factor project, primary screen (AID 1067); settings: higher = more signal;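 also: measures binding of biotinylated aFGF2 protein to printed compounds on slides; z-score merges feature fluorescence and signal-to-noise across triplicate slides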
# [4] = small molecules captured by biotinylated probe aFGF10 – biochemical, small-molecule microarray, fluorescence 635/667, stem cell growth factor project, primary screen (AID 1071); settings: higher = more signal;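 also: score merges 667 nm spot intensity and signal to noise from triplicate slides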
# [5] = target: Neurogenic locus notch homolog protein 2 (Homo sapiens) (UniProt Q04721); assay: small molecules binding Notch2 protein – biochemical, small-molecule microarray, 635 nm fluorescence, stem cell growth factors, primary screen (AID 1073); settings: higher = more signal
# [6] = target: Pro-neuregulin-1, membrane-bound isoform (Homo sapiens) (UniProt Q02297); assay: small molecules binding neuregulin-1 protein – biochemical, small-molecule microarray, fluorescence 635/667, psychiatric disease protein project, primary screen (AID 1075); settings: NRG1 binding, 635 nm fluorescence, higher = more signal;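 also: score combines 667 nm spot fluorescence with signal to noise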
# [7] = system: Neuregulin-1 EGF-like domain; assay: small molecules binding NRG1 EGF domain – biochemical, small-molecule microarray, 635 nm fluorescence, primary screen (AID 1081); settings: higher = more signal;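 also: binding of the protein to compounds printed on small-molecule microarray slides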
# [8] = FRG1 expression reporter modulators in myotubes – cell-based, C2C12 myotubes, firefly/Renilla luciferase, luminescence, FRG1 inhibition for FSHD, primary screen (AID 1084); settings: FRG1 promoter luciferase, higher = more signal, called active from +8 up or from −8 down
# [9] = small molecules captured by biotinylated probe aFST – biochemical, small-molecule microarray, fluorescence 635/667, stem cell growth factor project, primary screen (AID 1086); settings: higher = more signal;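 also: score merges 667 nm fluorescence with signal-to-noise of each printed compound spot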
# [10] = binders of probe aHhip on microarray, primary screen, stem cell growth factor project, biochemical, small-molecule microarray, fluorescence 635/667 (AID 1087); settings: higher = more signal;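 also: score merges spot fluorescence at 667nm with spot signal to noise ratio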
# [11] = system: PRMT1 (protein arginine N-methyltransferase 1); assay: small molecules binding arginine methyltransferase PRMT1 – biochemical, small-molecule microarray, 635 nm fluorescence, primary screen (AID 1088); settings: higher = more signal;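 also: binding of Prmt1 protein to compounds spotted on small-molecule microarray slides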
# [12] = growth effects on S. cerevisiae YJM789 – YJM789 clinical isolate, OD600, 24 h, basal, primary screen (AID 1089); settings: higher = more signal, called active from +8 up or from −8 down;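 also: growth of clinical yeast isolate S. cerevisiae YJM 789 seeded 1000 cells per well; test concentration not given here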
# [13] = S. pombe growth modifiers, basal conditions – strain 972, OD600, 24 h, no modulator, primary screen (AID 1090);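 also: basal condition with compound alone and no growth modifier present; test concentration not given here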; settings: S. pombe 972 growth, higher = more signal, called active from +8 up or from −8 down
# [14] = budding yeast growth modifiers under rapamycin – strain BY4716, OD600, 96 h, primary screen (AID 1091); also: test concentration not given here; settings: S. cerevisiae BY4716 + rapamycin, higher = more signal, called active from +8 up or from −8 down
# [15] = target: Torsin-1A-interacting protein 2 (Homo sapiens) (UniProt Q8NFQ8); assay: small molecules binding lysate-expressed LULL1 – cell lysate, human LULL1 lysate, 635/667 nm fluorescence, primary screen (AID 1092); settings: small-molecule microarray, hLULL1 lysate binding, 635 nm fluorescence; higher = more signal;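 also: probe is lysate of COS7 cells overexpressing human LULL1; score merges per-feature 667 nm fluorescence with signal-to-noise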
# [16] = optical density change of DRC41 E. coli – strain DRC41, OD650, 24 h, E. coli filamentation project, primary screen (AID 1093);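 also: MC1000 strain lacking acrAB efflux and sulA so SOS filamentation is blocked; test concentration not given here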; settings: E. coli DRC41 growth, higher = more signal, called active from +8 up or from −8 down
# [17] = probe aLefty2 binding to arrayed compounds – biochemical, biotinylated probe, 635/667 nm fluorescence, primary screen (AID 1094); settings: small-molecule microarray, higher = more signal;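 also: score merges spot fluorescence near 667 nm with spot signal-to-noise ratio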
# [18] = system: Noggin (protein binding on small-molecule microarray); assay: small molecules binding Noggin protein – biochemical, 635/667 nm fluorescence, primary screen (AID 1095); settings: 635 nm fluorescence, higher = more signal;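 also: score merges 667 nm feature fluorescence with signal to noise over triplicate slides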
# [19] = target: Neurogenic locus notch homolog protein 3 (Homo sapiens) (UniProt Q9UM47); assay: small molecules binding NOTCH3 protein – biochemical, 635/667 nm fluorescence, primary screen (AID 1096); settings: small-molecule microarray, 635 nm fluorescence, higher = more signal
# [20] = probe aEGFR binding to arrayed compounds – biochemical, biotinylated probe, 635/667 nm fluorescence, primary screen (AID 1097); settings: small-molecule microarray, higher = more signal;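 also: probe is a biotinylated anti-EGFR antibody binding compounds printed on slides; score combines fluorescence near 667 nm and signal to noise of each spot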
# Sequence of Neurogenic locus notch homolog protein 2 (Homo sapiens) (Q04721 whole entry, looked up, canonical isoform): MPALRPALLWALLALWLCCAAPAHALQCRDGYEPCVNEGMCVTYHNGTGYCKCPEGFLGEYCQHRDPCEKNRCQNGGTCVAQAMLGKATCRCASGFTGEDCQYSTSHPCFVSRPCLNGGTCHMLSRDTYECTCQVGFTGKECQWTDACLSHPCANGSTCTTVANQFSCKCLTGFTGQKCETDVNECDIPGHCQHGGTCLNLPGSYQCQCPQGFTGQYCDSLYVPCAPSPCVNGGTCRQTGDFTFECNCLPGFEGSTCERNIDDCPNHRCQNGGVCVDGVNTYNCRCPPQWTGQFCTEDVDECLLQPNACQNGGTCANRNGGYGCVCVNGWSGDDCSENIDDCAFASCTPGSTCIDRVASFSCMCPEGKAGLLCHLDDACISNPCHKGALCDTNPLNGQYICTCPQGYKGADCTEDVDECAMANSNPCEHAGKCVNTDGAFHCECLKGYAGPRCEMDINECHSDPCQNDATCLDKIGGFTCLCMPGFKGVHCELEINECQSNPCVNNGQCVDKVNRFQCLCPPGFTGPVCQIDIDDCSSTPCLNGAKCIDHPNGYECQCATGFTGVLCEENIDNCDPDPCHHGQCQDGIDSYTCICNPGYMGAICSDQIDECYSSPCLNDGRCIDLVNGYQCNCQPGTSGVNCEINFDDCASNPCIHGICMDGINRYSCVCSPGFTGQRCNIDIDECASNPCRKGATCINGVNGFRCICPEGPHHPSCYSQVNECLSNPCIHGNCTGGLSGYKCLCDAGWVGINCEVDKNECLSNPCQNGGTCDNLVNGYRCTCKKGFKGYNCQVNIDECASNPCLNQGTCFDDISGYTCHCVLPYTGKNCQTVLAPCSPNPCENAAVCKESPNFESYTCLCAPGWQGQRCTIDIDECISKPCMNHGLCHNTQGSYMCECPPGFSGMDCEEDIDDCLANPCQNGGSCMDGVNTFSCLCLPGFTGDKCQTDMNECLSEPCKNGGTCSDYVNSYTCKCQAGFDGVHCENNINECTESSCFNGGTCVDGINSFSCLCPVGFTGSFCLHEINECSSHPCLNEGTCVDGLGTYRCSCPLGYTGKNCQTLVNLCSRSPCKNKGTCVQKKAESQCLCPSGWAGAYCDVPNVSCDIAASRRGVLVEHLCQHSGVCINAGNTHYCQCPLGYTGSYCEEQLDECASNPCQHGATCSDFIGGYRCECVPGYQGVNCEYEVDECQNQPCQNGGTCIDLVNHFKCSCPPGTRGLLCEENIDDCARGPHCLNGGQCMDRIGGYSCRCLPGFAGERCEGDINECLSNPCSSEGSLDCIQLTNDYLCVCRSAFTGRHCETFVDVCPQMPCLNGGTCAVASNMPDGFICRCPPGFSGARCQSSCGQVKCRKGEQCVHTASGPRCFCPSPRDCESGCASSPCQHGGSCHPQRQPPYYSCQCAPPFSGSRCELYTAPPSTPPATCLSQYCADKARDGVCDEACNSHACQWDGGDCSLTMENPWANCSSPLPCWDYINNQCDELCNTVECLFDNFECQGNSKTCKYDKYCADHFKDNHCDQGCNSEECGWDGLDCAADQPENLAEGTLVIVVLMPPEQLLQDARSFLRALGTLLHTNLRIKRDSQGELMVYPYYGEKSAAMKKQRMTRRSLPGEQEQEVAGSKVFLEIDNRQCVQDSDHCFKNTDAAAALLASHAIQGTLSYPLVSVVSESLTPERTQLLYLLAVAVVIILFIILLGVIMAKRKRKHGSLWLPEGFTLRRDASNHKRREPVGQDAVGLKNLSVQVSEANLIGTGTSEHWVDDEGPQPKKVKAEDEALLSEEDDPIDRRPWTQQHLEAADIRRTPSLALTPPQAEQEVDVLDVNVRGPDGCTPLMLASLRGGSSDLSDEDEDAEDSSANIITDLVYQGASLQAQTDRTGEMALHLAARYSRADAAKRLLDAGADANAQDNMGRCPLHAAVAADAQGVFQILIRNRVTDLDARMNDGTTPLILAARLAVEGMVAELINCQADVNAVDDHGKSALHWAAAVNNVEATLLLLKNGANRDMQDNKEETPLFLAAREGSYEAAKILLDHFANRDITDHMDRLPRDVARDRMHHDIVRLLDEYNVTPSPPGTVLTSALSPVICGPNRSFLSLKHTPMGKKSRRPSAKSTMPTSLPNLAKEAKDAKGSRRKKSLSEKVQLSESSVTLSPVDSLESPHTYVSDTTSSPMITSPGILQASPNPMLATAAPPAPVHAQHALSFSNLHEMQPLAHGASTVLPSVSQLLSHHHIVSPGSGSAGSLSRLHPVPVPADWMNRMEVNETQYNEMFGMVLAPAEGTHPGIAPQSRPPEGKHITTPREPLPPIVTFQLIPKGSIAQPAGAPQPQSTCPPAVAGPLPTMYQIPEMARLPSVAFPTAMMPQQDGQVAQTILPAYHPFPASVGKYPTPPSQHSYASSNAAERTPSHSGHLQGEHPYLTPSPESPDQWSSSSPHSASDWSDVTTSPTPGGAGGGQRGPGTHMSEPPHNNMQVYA
# Sequence of Neurogenic locus notch homolog protein 3 (Homo sapiens) (Q9UM47 whole entry, looked up): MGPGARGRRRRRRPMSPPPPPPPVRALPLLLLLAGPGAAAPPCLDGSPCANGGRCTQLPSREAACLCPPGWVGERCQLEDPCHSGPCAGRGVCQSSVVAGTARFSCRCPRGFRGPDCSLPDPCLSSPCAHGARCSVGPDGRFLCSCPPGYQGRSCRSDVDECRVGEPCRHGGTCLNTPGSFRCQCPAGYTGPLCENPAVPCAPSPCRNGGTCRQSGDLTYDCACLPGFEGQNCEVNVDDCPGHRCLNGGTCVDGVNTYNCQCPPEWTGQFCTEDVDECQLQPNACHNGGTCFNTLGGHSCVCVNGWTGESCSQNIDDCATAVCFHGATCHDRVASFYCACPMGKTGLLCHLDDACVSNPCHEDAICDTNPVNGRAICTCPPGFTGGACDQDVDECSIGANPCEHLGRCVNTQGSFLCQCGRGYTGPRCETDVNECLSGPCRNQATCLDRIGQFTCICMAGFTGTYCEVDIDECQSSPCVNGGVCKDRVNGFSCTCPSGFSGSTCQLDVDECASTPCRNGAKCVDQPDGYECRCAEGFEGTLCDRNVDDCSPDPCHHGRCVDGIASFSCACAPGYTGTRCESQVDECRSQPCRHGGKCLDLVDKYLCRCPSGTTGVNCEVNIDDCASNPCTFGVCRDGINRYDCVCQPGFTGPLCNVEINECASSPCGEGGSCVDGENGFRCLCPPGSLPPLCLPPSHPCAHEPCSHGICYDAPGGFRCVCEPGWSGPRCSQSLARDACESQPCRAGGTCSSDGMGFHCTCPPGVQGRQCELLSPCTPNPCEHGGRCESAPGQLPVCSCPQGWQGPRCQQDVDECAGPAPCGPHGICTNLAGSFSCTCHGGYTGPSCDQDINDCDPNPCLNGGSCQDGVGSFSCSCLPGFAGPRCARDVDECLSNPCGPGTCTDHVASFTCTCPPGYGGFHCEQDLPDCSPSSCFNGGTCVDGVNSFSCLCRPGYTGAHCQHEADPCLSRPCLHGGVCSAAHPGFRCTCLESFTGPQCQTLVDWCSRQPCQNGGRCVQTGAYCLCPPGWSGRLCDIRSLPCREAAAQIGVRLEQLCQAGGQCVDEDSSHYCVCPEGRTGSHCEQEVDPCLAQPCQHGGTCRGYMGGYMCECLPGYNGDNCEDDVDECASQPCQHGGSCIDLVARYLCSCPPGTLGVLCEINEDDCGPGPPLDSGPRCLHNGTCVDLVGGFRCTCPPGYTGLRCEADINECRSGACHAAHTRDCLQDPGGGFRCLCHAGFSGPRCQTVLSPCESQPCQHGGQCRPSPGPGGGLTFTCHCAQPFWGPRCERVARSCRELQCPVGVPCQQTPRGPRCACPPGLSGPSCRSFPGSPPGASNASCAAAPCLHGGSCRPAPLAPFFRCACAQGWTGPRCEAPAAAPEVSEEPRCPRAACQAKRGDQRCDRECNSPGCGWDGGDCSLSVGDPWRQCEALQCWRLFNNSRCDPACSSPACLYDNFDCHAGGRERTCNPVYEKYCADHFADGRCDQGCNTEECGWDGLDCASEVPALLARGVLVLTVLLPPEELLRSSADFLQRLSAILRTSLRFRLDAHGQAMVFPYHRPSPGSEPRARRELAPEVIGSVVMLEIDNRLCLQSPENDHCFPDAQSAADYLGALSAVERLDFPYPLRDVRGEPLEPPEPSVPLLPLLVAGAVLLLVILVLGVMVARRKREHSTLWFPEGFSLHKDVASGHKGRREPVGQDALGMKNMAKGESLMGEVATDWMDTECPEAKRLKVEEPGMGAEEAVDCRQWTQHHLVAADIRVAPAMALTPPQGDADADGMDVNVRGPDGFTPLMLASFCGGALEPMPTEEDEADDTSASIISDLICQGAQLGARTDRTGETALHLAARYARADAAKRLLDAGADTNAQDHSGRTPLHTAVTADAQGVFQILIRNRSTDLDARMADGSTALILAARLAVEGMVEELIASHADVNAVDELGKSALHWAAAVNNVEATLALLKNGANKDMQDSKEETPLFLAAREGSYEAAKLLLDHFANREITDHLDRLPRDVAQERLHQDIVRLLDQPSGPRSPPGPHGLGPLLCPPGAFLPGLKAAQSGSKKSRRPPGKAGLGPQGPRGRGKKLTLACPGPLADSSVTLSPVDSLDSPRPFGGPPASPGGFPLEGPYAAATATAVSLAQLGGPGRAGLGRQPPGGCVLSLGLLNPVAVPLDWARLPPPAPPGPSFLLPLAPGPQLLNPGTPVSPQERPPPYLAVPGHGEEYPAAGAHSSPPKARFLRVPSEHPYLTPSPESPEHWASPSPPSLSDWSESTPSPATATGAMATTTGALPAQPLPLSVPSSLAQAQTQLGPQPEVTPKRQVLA
SMILES,composite z-score [1],composite z-score [2],composite z-score [3],composite z-score [4],composite z-score [5],composite z-score [6],composite z-score [7],z-score [8],composite z-score [9],composite z-score [10],composite z-score [11],z-score [12],z-score [13],z-score [14],composite z-score [15],z-score [16],composite z-score [17],composite z-score [18],composite z-score [19],composite z-score [20]
O=C1C2C=CC(C(O)c3ccc(Br)cc3)N(n3cnnc3)C2C(=O)N1Cc1ccccc1 (stereo not given),-0.0627,0.52,0.0488,0.533,1.3,0.0603,0.722,0.258 (inactive),0.549,0.134,1.56,-26.6 (active),-16 (active),0.881 (inactive),2.83,-0.415 (inactive),0.126,0.57,1.03,0.115
CC(C)(C)OC(=O)CC[C@]1(C(=O)NCC(O)CO)N=C(c2ccc(OCCCO)cc2)O[C@H]1c1ccccc1CN=[N+]=[N-] (stereo not given in full),1.32,2.46,0.314,0.922,1.68,2.09,0.722,2.4 (inactive),1.68,-0.0024,1.06,-0.624 (inactive),-0.867 (inactive),-0.859 (inactive),3.59,0.301 (inactive),0.716,0.27,1.08,0.61
C=C(CCCC)C(=O)CC[C@H](OC(=O)c1ccccc1-c1ccccc1C(=O)O)c1ccc(CO)o1,-0.619,0.779,-0.0206,1.16,0.455,0.606,1.25,-0.225 (inactive),0.367,-0.0994,1.55,-0.521 (inactive),0.162 (inactive),0.437 (inactive),1.99,0.251 (inactive),-0.132,1.35,1.06,-0.065
O=C1[C@H]2C=C(Br)[C@H](C[C@@H]2OCCOCCO)[C@@]12CO2,0.0321,-0.0798,-0.103,0.373,0.473,-0.151,0.437,-0.0763 (inactive),0.0751,-0.0994,-0.223,0.85 (inactive),0.397 (inactive),1.19 (inactive),0.0385,-0.922 (inactive),-0.111,0.595,0.235,0.0974
CO[C@H]1O[C@H](CO)[C@@H](OC(=O)Nc2ccccc2-c2ccccc2)[C@H](OC(=O)Nc2ccccc2-c2ccccc2)[C@H]1OC(=O)Nc1ccccc1-c1ccccc1,-0.0136,1.68,0.17,1.17,1.4,0.885,1.42,0.849 (inactive),0.374,0.245,1.54,3.06 (inactive),2.48 (inactive),10.6 (active),3.23,0.956 (inactive),0.115,0.65,1.08,0.0553
[N-]=[N+]=Nc1ccccc1C[C@]1(C(=O)N2CCCCC2)N=C(c2ccc(OCCCO)cc2)O[C@H]1c1ccccc1N=[N+]=[N-],0.368,-0.155,0.14,0.771,1.53,1.71,1.01,-1.68 (inactive),0.991,-0.305,1.56,0.0343 (inactive),-10.4 (active),1.51 (inactive),3.48,-0.204 (inactive),0.512,0.471,1.05,0.277
CC1CC/C=C\[C@H]2OC34C=CCN(CCN5CCOCC5)C(=O)[C@H]3N(CCCCCO)C(=O)[C@@H]4C2C(=O)O1 (stereo not given in full),-0.0823,-0.368,-0.21,-1.05,-0.777,-0.85,-0.358,0.209 (inactive),-0.633,-0.216,-0.632,-0.631 (inactive),-0.726 (inactive),-0.206 (inactive),-1.13,-0.497 (inactive),-0.339,-1.02,-1.17,-0.158
[N-]=[N+]=NCc1ccccc1C[C@]1(C(N)=O)N=C(c2ccc(OCCCO)cc2)O[C@H]1c1ccccc1N=[N+]=[N-],0.567,-0.186,-0.0085,0.665,0.997,1.3,1.12,-1.4 (inactive),0.93,0.151,1.37,1.22 (inactive),1.29 (inactive),1.39 (inactive),2.84,-0.0072 (inactive),0.175,-0.433,0.616,0.268
C=CC[C@@]1(C(N)=O)N=C(c2ccc(OCCCO)cc2)O[C@@H]1c1ccccc1N=[N+]=[N-],1.68,0.444,0.069,1.08,1.13,1.5,1.34,2.64 (inactive),1.03,0.0769,1.14,-0.545 (inactive),0.0584 (inactive),-1.15 (inactive),2.44,1.4 (inactive),0.429,0.404,-0.299,0.317
C=CCC(OC(C)=O)[C@@H]1[C@@H](N(Cc2ccc(-c3ccccc3)cc2)C(=O)c2ccc(C)cc2)c2cc(OCCCO)ccc2N1C(=O)c1ccc2ccccc2n1 (stereo not given in full),-0.131,0.42,-0.0434,0.199,0.0291,0.676,-0.325,-1.24 (inactive),0.13,0.154,-0.11,-2.47 (inactive),-0.772 (inactive),-1.15 (inactive),0.209,1.95 (inactive),0.407,-0.267,-0.197,-0.0836
C=CCNC(=O)[C@H]1[C@@H]2C(=O)O[C@@H](c3ccccc3)[C@@H](c3ccccc3)N2[C@@H](c2ccc(OCCO)cc2)[C@]12C(=O)N(C(=O)OCCOC)c1ccc(C#CC3(O)CCCCCC3)cc12,-0.0322,1.14,-0.0627,0.527,1.03,0.764,1.31,-0.313 (inactive),0.422,0.113,1.54,1.95 (inactive),0.97 (inactive),6.64 (inactive),2.42,1.08 (inactive),-0.0319,1.6,1.04,0.122
C=CCN1Cc2ccccc2C[C@]2(N=C(c3ccc(OCCCO)cc3)O[C@@H]2c2ccccc2)C1=O,0.211,0.363,-0.0883,-0.147,0.977,0.414,1.35,-3.57 (inactive),0.607,0.0722,1.56,-6.17 (inactive),-9.52 (active),0.272 (inactive),3.27,1.49 (inactive),0.129,0.824,1.07,-0.0455
C[C@]1(C(=O)NCC(F)(F)F)c2ccccc2C(=O)N(Cc2cc(F)cc(C(F)(F)F)c2)[C@H]1c1ccc(CO)cc1,-0.599,0.553,0.274,0.0438,-0.94,1.74,0.623,-0.763 (inactive),-0.409,2.14,1.38,0.49 (inactive),-0.936 (inactive),-0.563 (inactive),2.67,-0.951 (inactive),0.341,-0.16,-0.255,0.52
C=C[C@@H](C)[C@@H](OC(=O)Nc1ccc(OC)cc1)c1ccc(O)c2ccccc12,-0.262,0.173,-0.0423,0.245,-0.11,0.543,1.03,2.58 (inactive),0.105,-0.128,0.906,-24.7 (active),-20.9 (active),-3.73 (inactive),1.15,1.02 (inactive),-0.17,1.15,0.514,-0.116
CN(C)CCCCCCNC(=O)[C@@H]1C[C@@H]2C(=O)NCC(=O)N2[C@@H]1c1cccc(OCCO)c1,-0.131,1.37,0.153,0.816,1.14,0.346,1.26,2.12 (inactive),0.555,0.164,1.53,0.116 (inactive),-0.192 (inactive),0.191 (inactive),3.07,0.121 (inactive),0.164,1.17,1.03,0.0225
Cn1c2c(c3ccccc31)C(=O)C1NC2C=CC1(C)C(=O)OCc1ccccc1 (stereo not given),1.03,0.979,-0.176,-1.31,-1.15,1.06,0.467,-1.52 (inactive),-0.478,-0.0645,0.417,-0.566 (inactive),0.35 (inactive),-0.233 (inactive),3.1,-1.01 (inactive),-0.0097,-2.04,-0.258,-0.264
[N-]=[N+]=NCc1ccccc1C[C@]1(C(=O)NCc2ccccc2)COC(c2ccc(OCCCO)cc2)=N1,0.0555,0.808,0.0111,0.157,0.472,1.17,0.931,-3.06 (inactive),0.534,-0.166,1.01,1.67 (inactive),0.816 (inactive),36 (active),3.12,1.21 (inactive),-0.0438,0.0869,-0.146,-0.0828
CCCNC(=O)[C@@]1(C)c2ccccc2C(=O)N(Cc2ccc(OC(F)(F)F)cc2)[C@H]1c1ccc(CO)cc1,0.29,-0.0811,0.015,-0.387,-0.321,1.2,1.3,-3.98 (inactive),-0.337,0.28,0.294,-0.446 (inactive),0.242 (inactive),-0.548 (inactive),-0.416,0.922 (inactive),0.0241,-0.432,0.13,-0.18
O=C1O[C@@H](c2ccccc2)[C@@H](c2ccccc2)N2[C@@H](c3ccccc3OCCO)[C@]3(C(=O)Nc4ccc(C#CC5(O)CCCCCC5)cc43)[C@@H](C(=O)NC[C@H](O)c3ccccc3)[C@H]12,1.99,0.142,0.0924,1.03,0.81,1.75,1.24,-1.2 (inactive),1.74,0.0145,1.55,1.77 (inactive),1.16 (inactive),4.86 (inactive),3.08,-0.371 (inactive),0.161,1.69,1.05,0.146
O=C(NCC(O)CO)[C@]1(CCS(=O)(=O)c2ccccc2)N=C(c2ccc(OCCCO)cc2)O[C@@H]1c1ccccc1 (stereo not given in full),0.871,1.87,-0.0064,-0.299,0.158,2.3,1.3,0.47 (inactive),1.08,-0.288,-0.214,-0.59 (inactive),-0.149 (inactive),-0.92 (inactive),3.67,0.169 (inactive),-0.0949,-0.203,-0.256,-0.0913
